For 40 compounds, relative growth results are on record in the supplement of paper PMC12067926.

Molecules are shown by their SMILES.

In this assay the test system is Bacillus 1 (Bacillus foraminis). As to the kind of experiment: relative growth (AUC of 72 h growth curve relative to DMSO control, dAUC) (ratio); higher = more growth (less inhibition), active = hit call of the paper. The settings on record: 20 µM. Here is the method:
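Environmental bacterial isolates (Iceland stream sediment and Silwood Park soil) and whole stream-sediment communities were grown in LB from a 1:100 dilution with each pesticide at 20 µM (1% DMSO). A600 was read hourly for 72 h and the area under a spline-fitted growth curve (AUC) was computed. dAUC is the mean AUC of 3 biological replicates divided by the mean AUC of the DMSO controls. Significance was tested by Dunnett's test against the DMSO control.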
Take `CC1(C)C(C=C(Cl)Cl)C1C(=O)OC(C#N)c1cccc(Oc2ccccc2)c1` (stereo not given): the relative growth is 1.11 (inactive).

For `CSc1nc(NC(C)C)nc(NC(C)C)n1`, the relative growth is 0.945 (inactive).

Regarding `CCCC(Cn1cncn1)c1ccc(Cl)cc1Cl` (stereo not given), the relative growth was 1.1 (inactive). Then `CS(=O)(=O)c1ccc(C(=O)C2C(=O)CCCC2=O)c([N+](=O)[O-])c1`, with 0.961 (inactive). Then `CC1(C)[C@H](/C=C(\Cl)C(F)(F)F)[C@@H]1C(=O)OC(C#N)c1cccc(Oc2ccccc2)c1` (stereo not given in full), with 1.05 (inactive). Then `N#CC(CCc1ccc(Cl)cc1)(Cn1cncn1)c1ccccc1` (stereo not given), with 0.836 (inactive); and `CC1(C)CON(Cc2ccccc2Cl)C1=O`, with 1.03 (inactive); and `COP(=O)(NC(C)=O)SC` (stereo not given), with 1.02 (inactive). Take `CN(C)C(CSS(=O)(=O)O)CSS(=O)(=O)O`: the relative growth was 1.07 (inactive). Then `N#Cc1cc(Br)c(O)c(Br)c1`, with 0.916 (inactive); and `CNC(=O)Oc1cccc2ccccc12`, with 1.05 (inactive). With `CC[C@H](C)[C@H]1O[C@]2(C=C[C@@H]1C)C[C@@H]1C[C@@H](C/C=C(\C)[C@@H](O[C@H]3C[C@H](OC)[C@@H](O[C@H]4C[C@H](OC)[C@@H](O)[C@H](C)O4)[C@H](C)O3)[C@@H](C)/C=C/C=C3\CO[C@@H]4[C@H](O)C(C)=C[C@@H](C(=O)O1)[C@]34O)O2.CO[C@H]1C[C@H](O[C@H]2[C@H](C)O[C@@H](O[C@@H]3/C(C)=C/C[C@@H]4C[C@@H](C[C@]5(C=C[C@H](C)[C@@H](C(C)C)O5)O4)OC(=O)[C@@H]4C=C(C)[C@@H](O)[C@H]5OC/C(=C\C=C\[C@@H]3C)[C@]54O)C[C@@H]2OC)O[C@@H](C)[C@@H]1O`, the relative growth is 0.944 (inactive). To `COCC(=O)N(c1c(C)cccc1C)C(C)C(=O)OC` (stereo not given) belongs 1.11 (inactive); to `CC1(C)C(C=C(Cl)Cl)C1C(=O)OCc1cccc(Oc2ccccc2)c1` (stereo not given), 1.06 (inactive); to `COC(=O)Nc1nc2ccccc2[nH]1`, 1.1 (inactive).

In the case of `COc1ncc(F)c2nc(S(=O)(=O)Nc3c(F)cccc3F)nn12`, the relative growth is 1.06 (inactive). Then `CCOCn1c(-c2ccc(Cl)cc2)c(C#N)c(Br)c1C(F)(F)F`, with 1.1 (inactive). As for `CNC(=O)/C=C(\C)OP(=O)(OC)OC`, the relative growth was 0.96 (inactive). To `CC(C)CC(C)c1sccc1NC(=O)c1cn(C)nc1C(F)(F)F` (stereo not given) belongs 0.959 (inactive); to `Cc1ccc(/N=C/N(C)/C=N/c2ccc(C)cc2C)c(C)c1`, 1.01 (inactive); to `CCCC1COC(Cn2cncn2)(c2ccc(Cl)cc2Cl)O1` (stereo not given), 0.942 (inactive). For the compound `CCCCOC(=O)[C@H](C)Oc1ccc(Oc2ccc(C#N)cc2F)cc1`, the relative growth was 1.07 (inactive).

Turning to `CC(C)N(C)S(=O)(=O)NC(=O)c1cc(-n2c(=O)cc(C(F)(F)F)n(C)c2=O)c(F)cc1Cl`, the relative growth was 0.998 (inactive). Then `CCc1nn(C)c(C(=O)NCc2ccc(Oc3ccc(C)cc3)cc2)c1Cl`, with 1.05 (inactive). Then `N#C/N=C1\SCCN1Cc1ccc(Cl)nc1`, with 1.08 (inactive); and `O=C(Nc1ccccc1-c1ccc(Cl)cc1)c1cccnc1Cl`, with 1.01 (inactive). As to `N#Cc1sc2c(=O)c3ccccc3c(=O)c=2sc1C#N`, the relative growth is 0.97 (inactive). For the compound `CCSC(C)CC1CC(=O)C(/C(CC)=N/OC/C=C/Cl)=C(O)C1` (mixture of isomers), the relative growth was 1.06 (inactive). To `CCNC(=O)NC(=O)/C(C#N)=N/OC` belongs 1.04 (inactive); to `CO/C=C(/C(=O)OC)c1ccccc1Oc1cc(Oc2ccccc2C#N)ncn1`, 1.03 (inactive). On to `CC1(C(=O)Nc2ccc(O)c(Cl)c2Cl)CCCCC1`, for which the relative growth was 1.01 (inactive). Then `O=C(Nc1ccc(F)cc1F)c1cccnc1Oc1cccc(C(F)(F)F)c1`, with 1.07 (inactive). To `CC(Oc1ccc(Oc2ncc(C(F)(F)F)cc2Cl)cc1)C(=O)O` (stereo not given) belongs 1 (inactive); to `Nc1c([N+](=O)[O-])ccc(Oc2ccccc2)c1Cl`, 1.02 (inactive); to `C[N+]1(C)CCCCC1`, 1.04 (inactive). Regarding `CCOP(=S)(OCC)Oc1nc(Cl)c(Cl)cc1Cl`, the relative growth is 1.07 (inactive). To `O=C1c2ccccc2C(=O)N1SC(Cl)(Cl)Cl` belongs 1.12 (inactive); to `CCc1cnc(C2=NC(C)(C(C)C)C(=O)N2)c(C(=O)O)c1` (stereo not given), 1.11 (inactive); to `CO/C=C(/C(=O)OC)c1ccccc1COc1cccc(C(F)(F)F)n1`, 1.05 (inactive).

Turning to `COc1cc(C)c(C(=O)c2c(OC)ccc(Br)c2C)c(OC)c1OC`, the relative growth is 1.03 (inactive).
